Compound activity as filed in PubChem.
The list is not random: actives were taken first. Their share in the collection is about 10%.
SW480 rerep = inducers of DNA re-replication in SW480 colon cancer cells | SW480 DNA re-replication, Hoechst DNA content imaging, 48 h | Potency, µM (series often up to 46.1 µM), hits mostly activators | hit rate 1.8% among 340,000 | AID 624297; also: nearly all actives have a fitted effect of over 55% in size
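First, 250 cells per well were seeded. Next, compound or vehicle (23 nL) was pinned in, plates sat 48 hr at 37 C. Finally Hoechst was added for 40 min before fluorescence scanning.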
KB-V1 cytotox = kills drug-selected multidrug resistant KB-V1 cells; KB-V1 MDR cells viability, CellTiter-Glo, 72 h; Potency, µM (titrated, usually from 46.1 µM), most hits filed as cytotoxic; hit rate 3.4% among 400,000; also: nearly all actives have a fitted effect of over 60% in size
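Luminescent ATP read-out (CellTiter-Glo, 10 min) measures survival of drug-selected KB-V1 MDR cells after 72 h, 37 degrees C compound exposure. Medium: phenol-red-free DMEM, 10% FBS. Values from fitted concentration-response curves.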
VP16 counter = inhibits Gal4-VP16 luciferase reporter, ROR gamma counter-screen; Potency, µM (doses to about 53.6 µM), actives largely listed as inhibitors; hit rate 3.5% among 310,000; AID 2546; Drosophila S2 Gal4-VP16 UAS-luciferase, luminescence, 20 h;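 also: Gal4-VP16 expression switched on by copper sulfate through the metallothionein promoter; nearly all actives have a fitted effect of over 50% in size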
RORg inh = ROR gamma (mouse) transcription inhibition; Potency, µM (top dose mostly 53.6 µM), actives largely listed as inhibitors; Drosophila S2 Gal4-RORgamma UAS-luciferase reporter, 20 h; AID 2551; hit rate 5.4% among 310,000; P51450; also: nearly all actives have a fitted effect of over 60% in size
Target sequence (P51450 whole entry, looked up, the tested form may be a part): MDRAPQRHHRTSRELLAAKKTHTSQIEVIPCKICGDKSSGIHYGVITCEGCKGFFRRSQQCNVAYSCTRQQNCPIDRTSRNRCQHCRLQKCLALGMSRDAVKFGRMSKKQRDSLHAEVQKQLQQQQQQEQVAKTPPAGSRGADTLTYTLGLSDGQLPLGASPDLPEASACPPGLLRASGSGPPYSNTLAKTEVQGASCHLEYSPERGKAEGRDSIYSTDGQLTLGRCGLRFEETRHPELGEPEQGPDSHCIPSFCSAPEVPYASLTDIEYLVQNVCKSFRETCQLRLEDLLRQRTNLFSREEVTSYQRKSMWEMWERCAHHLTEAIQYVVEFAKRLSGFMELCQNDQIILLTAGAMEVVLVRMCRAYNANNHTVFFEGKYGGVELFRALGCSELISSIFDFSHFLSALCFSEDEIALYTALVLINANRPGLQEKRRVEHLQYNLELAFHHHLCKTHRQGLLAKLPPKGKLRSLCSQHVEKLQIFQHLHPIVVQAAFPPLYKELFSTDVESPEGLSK
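Drosophila S2 cells stably expressing Gal4-DBD/mouse RORγ fusion under metallothionein promoter plus UAS-luciferase; compound 1 h, then 700 uM CuSO4 induction for 20 h at ambient temperature; inhibition read as reduced luminescence.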
KB-3-1 cytotox = kills parental KB-3-1 adenocarcinoma cells; KB-3-1 viability, CellTiter-Glo ATP luminescence, 72 h; hit rate 1.4% among 400,000; Potency, µM (doses to about 46.1 µM), usual class: cytotoxic; also: nearly all actives have a fitted effect of over 60% in size
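Viability of parental KB-3-1 cells, measured by CellTiter-Glo luminescence, followed a 72 h incubation at 37 °C with pinned compounds in phenol-red-free DMEM containing 10% FBS.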
MCF10A rereplic = inducers of DNA re-replication in MCF 10A breast cells. MCF 10A DNA re-replication, Hoechst nuclear intensity, 48 h. Potency, µM (titrated, usually from 46.1 µM), actives largely listed as activators. hit rate 2.9% among 350,000. AID 624296; also: nearly all actives have a fitted effect of over 50% in size
Hits are given with their value; i = inactive; ? = inconclusive; nt = no result given; ! = a repeat was not active; [ ] = dose if it differs, or a comment. Calls follow the shape of the dose curve; as a rule, active = well fitted curve in the direction sought with a large enough effect; inconclusive = small, poorly fitted or top-dose-only effect, or another doubt; inactive = no such curve, though single readings can be large; an effect the other way counts as inactive or inconclusive.

SMILES | SW480 rerep | KB-V1 cytotox | VP16 counter | RORg inh | KB-3-1 cytotox | MCF10A rereplic
Cc1nn2cc(-c3ncc(C(F)(F)F)cc3Cl)cnc2c1Br | i | i | i | i | i | i
C=CCc1c(C)nc(-c2ccccc2)nc1N/N=C/c1ccncc1 | 23.1µM | i | i | i | i | i
Cc1cc(C)n2nc(-c3ccc(Cl)cc3)cc2n1 | i | i | i | i | i | i
COc1ccc(C(NC(C)=O)c2cc(Cl)c3cccnc3c2O)cc1OC (stereo not given) | 1.64µM | i | i | 3.98µM | ? | ?
S=C(Nc1ccccc1)Nc1ccc(OCc2ccc(Cl)cc2Cl)cc1 | ? | i | 7.1µM | 1.4µM | i | i[0.0737 µM]
Cn1c(SCC(=O)N2CCN(c3cccc(Cl)c3)CC2)nnc1-c1ccncc1 | i | 16µM | i | i | 13µM | i
CC(=O)Nc1ccc(-c2cc(C(=O)O)c3ccccc3n2)cc1 | i | i | ? | 10µM | i | i
O=c1c2sc3ccccc3c2n(Cc2cccc(C(F)(F)F)c2)c(=O)n1Cc1ccc(F)cc1 | nt | i | nt | nt | i | nt
c1ccc(OCc2nnc3sc(C4COc5ccccc5O4)nn23)cc1 (stereo not given) | i | i | i | i | i | i
Cc1ccc2cc(/C=N/NC(=O)c3ccccc3O)c(Cl)nc2c1 | i | ? | ? | 2.82µM | i | ?
O=C(Cn1c(=O)oc2cc(S(=O)(=O)NCc3ccccc3)ccc21)N(CCO)Cc1ccccc1 | nt | i | nt | nt | ? | nt
Cc1cc[n+](C2CCCCC2)c2ccccc12 | nt | i | nt | nt | i | nt
O=C(Nc1nnc(C2=COCCO2)o1)c1cccc(C(F)(F)F)c1 | i | nt | 0.32µM | 0.56µM | nt | ?
O=c1c(-c2cccc(F)c2)nc2cncnc2n1Cc1ccccc1Cl | nt | nt | i | i | nt | nt
COc1ccc2c(/C=N/Nc3ccc(C(=O)O)cc3)c[nH]c2c1 | i | i | 5.01µM | ? | i | i
Cc1cc(C)nc(N/N=C/c2cc(C)n(CC(F)(F)F)c2C)n1 | i | i | ? | 8.9µM | i | i
CC(NCCCSc1ccccc1)C(O)c1ccc(O)cc1 (stereo not given) | nt | i | nt | nt | i | nt
O=C(NCc1ccco1)c1ccc(COc2ccccc2Cl)cc1 | i | i | i | ? | i | ?
Cc1c(CN(C)C)c2c(n1Cc1ccccc1)C(=O)c1ccc(Br)cc1-2 | ? | 23µM | i | ? | ? | ?
CC(NC(=O)c1ccc2ccccc2n1)c1ccc(Br)cc1 (stereo not given) | ? | i | i | i | ? | 23µM
Cc1ccc(Oc2c(C(N)=O)cc([N+](=O)[O-])cc2[N+](=O)[O-])cc1 | ? | i | 2.51µM | 2.82µM | 20.6µM | ?
COc1ccc(O)c(C(=O)CC(=O)c2ccccc2C)c1 | 21µM | ? | 0.71µM | i | ? | ?
CCCCNC(=O)c1sc(=S)n2c1[nH]c(=O)c1ccccc12 | i | i | i | i | i | ?
Cc1ccc(N(Cc2ccccc2)C(=O)c2cc(S(=O)(=O)N3CCOCC3)ccc2Cl)cc1 | i | ? | nt | nt | ? | ?
O=C(CSc1nc2ccccc2c(=O)n1-c1ccccc1Cl)NC1CCS(=O)(=O)C1 (stereo not given) | i | ? | nt | nt | i | i
SMILES | SW480 rerep | KB-V1 cytotox | VP16 counter | RORg inh | KB-3-1 cytotox | MCF10A rereplic
CCc1c(C)c(C#N)c2nc3ccccc3n2c1-n1nc(C)cc1C | i | ? | i | i | i | i
CC1=Nc2ccccc2/C1=C/c1sc(=N)n(-c2nccs2)c1O | i[9.22 µM] | i | 0.794µM | 0.631µM | 7.31µM | ?
Cc1ccc(-c2nnc3ccccc3c2C(=O)Nc2ccc(C)c(F)c2)cc1 | nt | i | nt | nt | i | nt
O=C(Nc1ccncc1)c1cc([N+](=O)[O-])ccc1Cl | nt | nt | ? | 8.91µM | nt | nt
Cc1ccc(NC(=O)c2ccc(OC(F)(F)F)cc2)cc1S(=O)(=O)N(C)C | i | ? | i | ? | 23.1µM | i
COc1ccccc1-c1ccc2c(c1)C(C)(Cc1ccc(OC(F)(F)F)cc1)C(=O)N2 (stereo not given) | nt | i | nt | nt | i | nt
CCOc1ccc(-c2nnc(NC(=O)c3ccc(OCC(C)C)c(OC)c3)o2)cc1 | i[9.22 µM] | ? | 0.025µM | 0.028µM | ? | ?
O=C(Nc1nnc(-c2ccncc2)o1)c1cccc(N2C(=O)CCC2=O)c1 | i | i | i | i | i | i
COc1cc(NC(=O)C(CCSC)NS(=O)(=O)c2ccc3c(c2)oc(=O)n3C)cc(OC)c1 (stereo not given) | nt | i | nt | nt | i | nt
Cc1ccccc1/C=N/n1c(C2CCCCC2)n[nH]c1=S | i | i | ? | 15.8µM | i | ?
COc1ccc(NC(=O)CN2c3cccc4cccc(c34)S2(=O)=O)cc1OC | nt | ? | nt | nt | i | nt
O=C(Nc1cccnc1)c1ccc(COc2cc(Cl)ccc2Cl)o1 | i | 23µM | i | i | ? | ?
O=C(N/N=C\c1ccccc1)c1ccccc1-n1cccc1 | i | i | i | i | i | i
CCN(CC)CCOC(=O)C12CC3CC(CC(C3)C1)C2 | i | i | i | 5.01µM | i | i
C[C@@H]1CN([C@@H](C)CO)C(=O)CCCn2cc(nn2)CO[C@H]1CN(C)S(=O)(=O)c1ccccc1F | nt | ? | nt | nt | i | nt
CN(C)C(=O)c1ccc(-c2nc(Nc3ccccc3)c3ccccc3n2)cc1 | nt | nt | i | i | nt | nt
O=c1cc(-c2ccccc2Cl)oc2c(NS(=O)(=O)c3cc(Cl)cc(Cl)c3O)ccc(O)c12 | i | 18µM | 5µM | ? | ? | i
Cc1ccc(SCc2cn3cc(Cl)ccc3n2)cc1 | i | i | i | ? | i | i
CC(=O)c1ccc(NC(=O)c2cc(S(=O)(=O)N3CCOCC3)ccc2C)cc1 | i | i | i | i | i | ?
COc1cccc(/C=N/NC(=O)C[n+]2ccccc2)c1OC | i | i | i | i | i | ?
CCOC(=O)c1cnc(Nc2nc3ccccc3o2)nc1C | ? | i | ? | ? | 11.2µM | i
Cc1cc(C)cc(SCc2noc(C(=O)NCc3ccccc3)c2C(=O)NCc2ccccc2)c1 | i | i | i | i | i | 4.6µM
Cc1ccc(CSc2nnc(SCC(=O)N/N=C/c3ccc(C(=O)O)cc3)s2)cc1 | i | i | ? | 5.62µM | i | i
O=C(c1cc(N2C(=O)C3C4CCC(C4)C3C2=O)ccc1Cl)N1CCCCCC1 (stereo not given) | i | i | i | i | i | ?
CCOc1ccc(C(Nc2cccnc2)c2cc(Cl)c3cccnc3c2O)cc1 (stereo not given) | ? | i | ? | 5.62µM | ? | ?
